Test results reported in PubChem BioAssay (NCI).
Compounds without any hit were thinned out: in the full panel of roughly 83,000, 20% have a hit.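 Negative percent growth values reflect cell death: -40 means 40% of the cells present at the start died, and -100 means all died.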 A number with no mark means an inactive call. The source made the active and inactive calls. How the source made its calls: active means growth percent below 10; inactive means the rest.

Each compound was assayed on SNB-19 CNS (assay: NCI-60 one-dose screen, 48 h (100 = growth as untreated, 0 = no growth, -100 = all killed)). Details: 10 µM unless noted.

Row | SMILES | growth
1 | Fc1ccc(-c2cc3nc(C(Cl)Cl)nc(-c4ccccc4)n3n2)cc1 | -6.52% (active)
2 | O=C(c1ccc(Cl)cc1)C1[C@H](c2ccc(Cl)cc2)[C@@H](c2ccccc2)NC12C(=O)Nc1ccc(Br)cc12 (stereo partly drawn) | 60.5%
3 | COc1ccccc1C(=O)CSc1nc(Nc2ccc(S(N)(=O)=O)cc2)c2ccccc2n1 | 85.7%
4 | CC(C)(C)Nc1nc2c(OCCc3ccccc3)cccn2c1-c1ccccc1Cl | 18.4%
5 | CNC(=O)c1cc(-c2ccc(NC(=O)Nc3ccc(N4CCOCC4)c(C(F)(F)F)c3)cc2)nc2cccnc12 | 58.8%
6 | CS(=O)(=O)c1ccc(-n2cc(/C=C/C(=O)c3ccc(NC(=O)CO[N+](=O)[O-])cc3)c(-c3ccc(Cl)cc3)n2)cc1 | 84.9%
7 | Cc1[nH]nc2ncc(C#Cc3cncc(C(=O)Nc4ccc(CN5CCN(C)CC5)c(C(F)(F)F)c4)c3)cc12 | 50.5%
8 | CCN1C(=S)N(CC)C2C1N=C(SC)N2/N=C/C=C/c1ccccc1[N+](=O)[O-] (stereo not drawn) | 103%
9 | C/C(=C(/c1ccc(Cl)cc1)c1ccc(OCCN)cc1)c1ccc(C)cc1 | 92.6%
10 | O=[N+]([O-])c1ccc(O)c2ncccc12 | 23.8%
11 | Cc1cc(=O)oc2cc(OCCCOc3ccc(/C=C/C(=O)Nc4ccc(Cl)cc4)cc3)ccc12 | 89.6%
12 | Cc1ccc(-c2nc(C(Cl)Cl)nc3cc(-c4ccccc4)nn23)cc1 | 14.8%
13 | Nc1cc(-c2c[nH]c3ccc(F)cc23)nc2cc(-c3c[nH]c4ccc(F)cc34)nn12 | 106%
14 | COc1cccc(N2CCN(c3ncnc4c3[nH]c3ccc(F)cc34)C[C@@H]2C)c1 | -12% (active)
15 | Cc1ccc(/C=C/c2nn3c(-c4ccco4)nnc3s2)cc1C | 94.9%
16 | CCN1C(=S)N(CC)C2C1NN=C1SC(c3ccccc3)=CC(=O)N12 (stereo not drawn) | 98.5%
17 | CC(C)NC(=O)c1cc(-c2ccc(NC(=O)Nc3ccc(N4CCOCC4)c(C(F)(F)F)c3)cc2)nc2cccnc12 | 62.6%
18 | Cn1cc(-c2cc(N)n3nc(-c4cn(C)c5ccc(Cl)cc45)cc3n2)c2cc(Cl)ccc21 | 99.4%
19 | NS(=O)(=O)c1cccc(Nc2nc(SCC(=O)c3ccc(Cl)cc3)nc3ccccc23)c1 | 69.6%

Row | SMILES | growth
20 | Cc1sc2c(c1C)c(=O)nc1c(-c3nc(-c4ccc(F)cc4)no3)n[nH]n12 | 101%
21 | CN1C(=O)N(c2ccccc2)C2N=C(N/N=C/c3ccccc3)SC21 (stereo not drawn) | 53%
22 | O=C1C2=C(C(=O)c3c(O)cccc31)C(c1ccco1)c1sc(=O)[nH]c1S2 (stereo not drawn) | 13.6%
23 | N[C@@H](Cc1cn(-c2c3ccccc3nc3ccccc23)nn1)C(=O)O | 93.2%
24 | Cc1sc2nc(NCc3ccccc3Cl)[nH]c(=O)c2c1C | 102%
25 | COc1ccccc1/C=C/C=N/NC1=NC2C(S1)N(C)C(=O)N2C (stereo not drawn) | 29.1%
26 | CC(=O)Nc1cc(F)cc(-c2ccc3[nH]cc(-c4ccccc4)c3n2)c1 | 12.9%
27 | O=C(CSc1nc2sc3c(c2c(=O)n1-c1ccc(Cl)cc1)CCCC3)N/N=C/c1ccc(F)cc1 | 101%
28 | Cc1ccccc1NC(=O)/C=C/c1ccc(OCCOc2ccc3c(C)cc(=O)oc3c2)cc1 | 86.4%
29 | CCN(CC)c1ccc(C=O)c(OCc2cn(CC(=O)Nc3ccc(Cl)cc3)nn2)c1 | 69%
30 | CC(C)(C)OC(=O)N1C(=O)c2c(c3c4ccccc4[nH]c3c3ccc4ccccc4c23)C1=O | 97.2%
31 | O=C(CSc1nc2sc3c(c2c(=O)n1-c1ccc(Cl)cc1)CCCC3)NNC(=O)Nc1cccc(C(F)(F)F)c1 | 21.8%
32 | CC(=O)Oc1ccccc1C(=O)Nc1cc(C(C)C)ccc1C | 17.5%
33 | N#Cc1c(-c2ccc(Cl)cc2)nc(SCc2ccc(F)cc2)nc1N1CCNCC1 | 76.6%
34 | COc1ccc(NC(=O)c2sc3nc(-c4cnccn4)cc(-c4cccs4)c3c2N)cc1 | 93.6%
35 | CNC(=O)c1cc(-c2ccc(NC(=O)Nc3ccc(N4CCN(C)CC4)c(C(F)(F)F)c3)cc2)nc2cccnc12 | -79.4% (active)
36 | O=C(CSc1nccc(=O)[nH]1)Nc1ccc(-c2nc3ccccc3[nH]2)cc1 | 103%
37 | O=C1c2c(c3c4cccnc4[nH]c3c3ccc4ccccc4c23)C(=O)N1CCO | 69.9%
38 | CN1CCN(Cc2ccc(NC(=O)c3cncc(C#Cc4cnc5ccc(N6CCSCC6)nn45)c3)cc2C(F)(F)F)CC1 | -12.6% (active)
